# Rows were chosen to be rich in hits. Some 2.9% of all compounds tested hit in one or more screens of this group.
# FadD28 FP inh = M. tuberculosis FadD28 bisubstrate binding inhibition | inhibition, % at 12.5 µM | FadD28 bisubstrate probe binding, fluorescence polarization | hit rate 0.22% among 360,000; in the data active means inhibition above about 8.5%, passing the limit was not always enough
# GDH-TPI counter-1 = GDH-TPI coupled enzyme inhibition counter-screen; GDH-TPI coupled enzyme counterscreen, NADH absorbance; inhibition, % at 4.8 µM; hit rate 1.2% among 360,000; AID 588335; in the data active means inhibition above about 30%
# Mtb BioA inh = BioA (M. tuberculosis) enzyme inhibition. purified M. tuberculosis BioA enzyme, plate reader. inhibition, % at 9.99 µM. hit rate 0.096% among 360,000; in the data active means inhibition above about 40%
# Mtb hypoxia inh = inhibitors of hypoxia-regulated fluorescent reporter in Mycobacterium tuberculosis; fluorescence inhibition, % (test concentration not listed); AID 1159583; hit rate 0.1% among 300,000; M. tuberculosis hypoxia-regulated fluorescent reporter, fluorescence; in the data active means fluorescence inhibition mostly above about 23%, no sharp cut-off; inactive means mostly below about 17%
# FBA Mtb inh = inhibits M. tuberculosis FBA enzyme; purified M. tuberculosis FBA, fluorescence read-out; inhibition, % at 1 µM; hit rate 2.3% among 360,000; AID 588726
# Target sequence (P9WQA3 whole entry, looked up): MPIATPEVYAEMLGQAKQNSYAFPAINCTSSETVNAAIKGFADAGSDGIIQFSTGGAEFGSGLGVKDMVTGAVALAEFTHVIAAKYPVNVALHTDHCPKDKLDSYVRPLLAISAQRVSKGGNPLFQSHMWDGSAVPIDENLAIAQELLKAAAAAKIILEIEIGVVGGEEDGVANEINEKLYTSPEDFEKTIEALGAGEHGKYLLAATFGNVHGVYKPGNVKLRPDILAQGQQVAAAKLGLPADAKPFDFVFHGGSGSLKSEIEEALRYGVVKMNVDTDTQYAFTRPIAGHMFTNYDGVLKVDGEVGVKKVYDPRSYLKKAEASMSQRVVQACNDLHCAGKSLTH
# Mtb FBA inh conf = Mtb FBA inhibition, confirmed | hit rate 78% among 5,600 | purified M. tuberculosis FBA, fluorescence read-out | shares compounds with FBA Mtb inh | inhibition, % at 1 µM
# GDH-TPI counter-2 = GDH-TPI inhibition counter-screen for FBA inhibitors. hit rate 81% among 5,600. shares compounds with FBA Mtb inh. AID 652141. GDH-TPI coupled enzyme counterscreen, fluorescence. inhibition, % at 1 µM; in the data active means inhibition above about 10%
# A number is an active result; - = inactive; . = no result given; + = active, no number. Unless noted, no stated cut-off is given here; in the data, active means inhibition above about 27%; inactive means the rest.
SMILES,FadD28 FP inh,GDH-TPI counter-1,Mtb BioA inh,Mtb hypoxia inh,FBA Mtb inh,Mtb FBA inh conf,GDH-TPI counter-2
Cc1cc(=O)oc2cc3c(cc12)OCCO3,-,-,.,-,62,196,162
COCC(=O)N(Cc1cc2ccc(C)cc2[nH]c1=O)c1ccc(OC)cc1,-,-,-,-,61.5,138.7,127.7
COc1ccccc1NS(=O)(=O)c1cc([N+](=O)[O-])ccc1NN=Cc1c[nH]c2ccccc12,.,.,.,-,.,.,.
CC(C)c1cc(C(C)C)n2nc(N)nc2n1,-,-,-,-,-,.,.
COc1cccc2[nH]c3c(Cl)ncnc3c12,-,-,.,-,41,163,144
Cc1ccc(S(=O)(=O)Nc2ccc3c(c2)C(=O)N([C@@H](C)CO)C[C@H](C)[C@@H](CN(C)C(=O)Nc2ccccc2)O3)cc1,.,.,-,.,.,.,.
Cc1ccc[n+](CC(=O)Nc2cccc([N+](=O)[O-])c2)c1,-,-,.,-,-,.,.
CCCCC1OC2(C)OC(=N)C1(C#N)C(C#N)(C#N)C2c1ccccc1 (stereo not given),-,-,.,-,78,116,83
CC(=O)N(C)C[C@@H]1Oc2cc(C#Cc3ccccc3)ccc2S(=O)(=O)N([C@H](C)CO)C[C@H]1C,.,.,-,.,.,.,.
CN1CCSc2ccc(C(=O)NCc3cccc(Br)c3)cc21,-,-,-,-,66,51,35
CCCc1cc(NCc2ccccn2)n2c(nc3ccccc32)c1C#N,-,-,.,-,50,86,68
Nc1c(C(=O)NCc2ccco2)c2nc3ccccc3nc2n1CCN1CCOCC1,-,-,-,-,72,108,89
Cc1oc2c(CN3CCOCC3)c(O)ccc2c(=O)c1-c1ccccc1,-,-,-,-,98,+,+
Cc1ccccc1-c1nnc(-c2cccs2)o1,-,-,-,-,29,165,128
Cc1ccc2oc(-c3cccc(NC(=O)C4CCCO4)c3)nc2c1 (stereo not given),-,-,-,-,51,120,98
COCCn1c(/C=C/c2ccccc2)nc2ccccc21,-,-,-,-,53,-,-
CCCCc1cc(=O)oc2cc(C)cc(OC(C)C(=O)NCc3ccccn3)c12 (stereo not given),-,-,-,-,63,153,122
C[C@H]1CN([C@@H](C)CO)C(=O)c2cc(C#CCN(C)C)cnc2O[C@@H]1CN(C)C(=O)NC1CCCC1,.,.,-,.,.,.,.
Cc1ccccc1-c1nnc(-c2ccccc2)o1,-,-,-,.,-,.,.
CCOC(=O)Cc1c(C)nc2c(-c3cccc(Br)c3)c[nH]n2c1=O,-,-,-,-,41.3,-,21.1
Cc1ccc2[nH]c(C(=O)NN=Cc3ccccc3C(=O)O)c(-c3ccccc3)c2c1,.,.,.,-,.,.,.
CN1C(=O)c2cc(NC(=O)c3cscn3)ccc2OC[C@@H]2O[C@H](CC(=O)N3CCCCC3)CC[C@@H]21,.,.,-,.,.,.,.
Cc1ccc(NC(=O)Cn2c(=O)c(C)nc3ccccc32)cc1,-,-,.,-,-,.,.
Cc1c(C(=O)Nc2ccc(F)cc2)c2ccccn2c1CCc1ccncc1,-,-,.,-,32,+,+
CCCCc1cc(=O)oc2cc(OC(C)C(=O)NCc3ccccn3)c(Cl)cc12 (stereo not given),-,-,-,-,-,.,.
SMILES,FadD28 FP inh,GDH-TPI counter-1,Mtb BioA inh,Mtb hypoxia inh,FBA Mtb inh,Mtb FBA inh conf,GDH-TPI counter-2
CN1CCCCN2[C@H](C1)[C@@H](c1ccc(-c3cccnc3)cc1)[C@@H]2CO,.,.,-,.,.,.,.
Nc1nc2ncc(CNc3ccc(C(=O)N[C@@H](CCC(=O)O)C(=O)O)cc3)nc2c(=O)[nH]1,-,-,-,.,44.3,113.1,90.1
CN(C)CCCNC(=S)NCCNc1nc2cc3c(cc2cc1C#N)OCO3,-,-,.,-,70,65,47
C[C@H]1CN([C@@H](C)CO)C(=O)c2cc(NC(=O)c3ccncc3)ccc2O[C@@H]1CN(C)Cc1ccc(Oc2ccccc2)cc1,.,.,-,.,.,.,.
O=C(CNC(=O)c1ccco1)N=Nc1c(O)n(CCc2ccccc2)c2ccccc12,-,-,-,-,-,.,.
CCc1cc(=O)oc2cc(C)cc(OCC(=O)N3CCC(C(=O)O)CC3)c12,-,-,-,.,76,121,109
Cc1c(Cc2ccccc2)c(=O)oc2cc(OCc3nn[nH]n3)ccc12,-,-,-,.,83.2,-,-
O=C(c1cnccn1)N(c1ccccc1)C1(C(=O)NC2CCCCC2)CCCCC1,-,-,-,-,30,29,18
Cc1ccc(S(=O)(=O)N(C)C[C@H]2Oc3ccc(NC(=O)NC(C)C)cc3C(=O)N([C@@H](C)CO)C[C@H]2C)cc1,.,.,-,.,.,.,.
CO[C@@H]1CN(C)C(=O)c2cc(NS(=O)(=O)c3ccc(C)cc3)ccc2OC[C@@H](C)N(C(=O)NC(C)C)C[C@@H]1C,.,.,-,.,.,.,.
CCC(=O)c1ccc(OCC(=O)O)cc1,-,-,.,-,-,.,.
COCCCNC(=O)c1c(NC(=O)c2ccccc2)n(Cc2ccccc2)c2nc3ccccc3nc12,-,-,-,-,-,.,.
CCCc1cc(CCC)n2nc(N)nc2n1,-,-,.,.,31.9,+,178.8
Cc1cc(=O)n2c(nc3ccccc32)[nH]1,-,-,.,-,37,64,42
Cc1ccccc1C(=O)Nc1ccc(S(=O)(=O)Nc2onc(C)c2C)cc1,-,-,-,-,-,.,.
CCCCOc1ncnc2c1[nH]c1ccc(F)cc12,-,-,-,-,32,189,160
Cc1ccc(-c2cc(C(=O)NN=Cc3ccc(F)cc3)n[nH]2)o1,.,.,.,-,.,.,.
COc1ccc(S(=O)(=O)Cc2ccc(C(=O)NCc3ccco3)o2)cc1,-,-,-,.,-,.,.
C=C(C)Cn1c2ccc(NC(=S)NCc3ccccc3F)cc2c(=O)n1C,-,-,-,.,36,148,106
CC(CC(=O)Nc1ccc(Cl)c(C(F)(F)F)c1)=NNC(N)=S,.,.,.,-,.,.,.
CC1(C)Cc2c(C#N)c(NCCO)nc(-c3ccco3)c2CO1,-,-,-,-,59,32,20
CN1CCc2c(sc3c2c(=O)n(-c2cccc(Cl)c2)c2nncn32)C1,-,-,-,-,-,.,.
C[C@H](CO)N1C[C@H](C)[C@@H](CN(C)Cc2ccc3c(c2)OCO3)Oc2ccc(NC(=O)CCCN(C)C)cc2CC1=O,.,.,-,.,.,.,.
N#Cc1nc(-c2ccco2)oc1NCc1ccco1,-,-,-,-,40.1,171.7,176.4
FC(F)(F)c1ccc(-c2cccc3c2C2CC3CCN2)cc1 (stereo not given),-,-,-,.,-,.,.
Cc1nc2c(C)cccc2cc1C(=O)NN=Cc1ccc(O)cc1,.,.,.,-,.,.,.
Cc1cc2ncc(-c3cccs3)nc2cc1C,-,-,.,-,73.3,67.6,58.1
